Columns and labels:
Assay in all cases: DAPPL (digital affinity profiling via proximity ligation, sequencing); 10 mM Tris-HCl pH 7.5, 50 mM NaCl, 1 mM DTT, 4% glycerol, room temperature, 30 min; GST-TFs on glutathione beads, 16-mer random dsDNA library, 0.1% formaldehyde crosslink after washing; high values mean tight binding
Conditions in all cases: protein: recombinant; tags: N-terminal GST; dsDNA, one strand shown
FLI1 = molecular target: T1, FLI1 (Homo sapiens, UniProt Q01543 1-452)
T1 sequence: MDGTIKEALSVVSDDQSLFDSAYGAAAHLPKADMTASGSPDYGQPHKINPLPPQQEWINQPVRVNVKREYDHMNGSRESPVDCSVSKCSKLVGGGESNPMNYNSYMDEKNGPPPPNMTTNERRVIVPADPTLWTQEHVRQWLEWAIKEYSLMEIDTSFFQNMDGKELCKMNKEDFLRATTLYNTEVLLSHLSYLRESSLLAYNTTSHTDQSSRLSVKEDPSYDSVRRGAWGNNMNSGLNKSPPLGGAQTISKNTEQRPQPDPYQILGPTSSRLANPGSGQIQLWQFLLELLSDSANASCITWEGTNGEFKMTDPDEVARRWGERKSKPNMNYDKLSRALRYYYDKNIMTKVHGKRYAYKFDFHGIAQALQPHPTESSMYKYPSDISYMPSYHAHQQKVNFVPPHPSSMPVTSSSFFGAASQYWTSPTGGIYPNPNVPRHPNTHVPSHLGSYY
How it was run: (§1)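 The binding signal reported is, for every hexamer, its read frequency for a factor over its read frequency for the tag-only sample. Reads came from pools of yeast-expressed, GST-fused human transcription factors on glutathione beads, barcoded with DNA and mixed with that sample, which were incubated with 200 nmole of a random double-stranded 16-mer DNA library in Tris/NaCl/DTT/glycerol buffer at room temperature for 30 min. After washing, the pools were crosslinked with 0.1% formaldehyde, proximity-ligated with BsaI/T4 ligase for 1 h at 37 °C, PCR-amplified and sequenced on an Illumina NextSeq500.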

ELK1 = molecular target: T2, ELK1 (Homo sapiens, UniProt P19419 1-428)
T2 sequence: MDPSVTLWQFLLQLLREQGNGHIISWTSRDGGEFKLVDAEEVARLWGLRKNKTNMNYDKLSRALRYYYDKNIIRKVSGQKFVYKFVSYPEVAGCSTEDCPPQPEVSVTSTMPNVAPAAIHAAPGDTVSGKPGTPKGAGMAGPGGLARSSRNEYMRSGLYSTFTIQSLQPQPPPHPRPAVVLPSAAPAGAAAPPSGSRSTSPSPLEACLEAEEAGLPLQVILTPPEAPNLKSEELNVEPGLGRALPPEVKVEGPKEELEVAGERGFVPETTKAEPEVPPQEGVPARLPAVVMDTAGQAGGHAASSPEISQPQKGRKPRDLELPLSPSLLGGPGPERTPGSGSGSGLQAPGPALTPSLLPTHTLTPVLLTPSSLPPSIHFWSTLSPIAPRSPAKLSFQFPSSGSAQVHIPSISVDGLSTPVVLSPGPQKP
How it was run: as §1

GABPA = molecular target: T3, GABPA (Homo sapiens, UniProt Q06546 1-454)
T3 sequence: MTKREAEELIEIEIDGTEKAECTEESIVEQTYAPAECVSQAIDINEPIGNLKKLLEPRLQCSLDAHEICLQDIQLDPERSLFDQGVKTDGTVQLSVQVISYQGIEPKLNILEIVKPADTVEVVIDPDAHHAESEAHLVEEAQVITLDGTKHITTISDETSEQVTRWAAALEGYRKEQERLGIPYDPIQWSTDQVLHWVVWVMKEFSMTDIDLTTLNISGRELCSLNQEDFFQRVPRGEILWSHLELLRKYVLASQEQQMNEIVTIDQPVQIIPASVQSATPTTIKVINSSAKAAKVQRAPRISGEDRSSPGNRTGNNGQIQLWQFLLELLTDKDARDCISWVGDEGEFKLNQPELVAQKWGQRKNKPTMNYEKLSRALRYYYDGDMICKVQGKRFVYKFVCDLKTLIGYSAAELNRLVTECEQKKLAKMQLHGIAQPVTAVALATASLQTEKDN
How it was run: as §1

ERG = molecular target: T4, ERG (Homo sapiens, UniProt P11308 1-479)
T4 sequence: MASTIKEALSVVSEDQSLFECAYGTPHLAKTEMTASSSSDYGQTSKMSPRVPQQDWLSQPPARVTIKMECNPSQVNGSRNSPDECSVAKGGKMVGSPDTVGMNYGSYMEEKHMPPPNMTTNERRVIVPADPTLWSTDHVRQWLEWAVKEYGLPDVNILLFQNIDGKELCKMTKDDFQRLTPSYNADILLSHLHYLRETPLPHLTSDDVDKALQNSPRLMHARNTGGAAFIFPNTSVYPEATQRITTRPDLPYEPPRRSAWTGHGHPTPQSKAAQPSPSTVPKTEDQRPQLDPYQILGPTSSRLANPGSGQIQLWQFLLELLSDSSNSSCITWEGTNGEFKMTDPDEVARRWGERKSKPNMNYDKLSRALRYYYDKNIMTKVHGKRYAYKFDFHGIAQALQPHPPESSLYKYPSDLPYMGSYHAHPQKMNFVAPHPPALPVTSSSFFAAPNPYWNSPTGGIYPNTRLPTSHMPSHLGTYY
How it was run: as §1

SPI1 = SPI1 (Homo sapiens, UniProt P17947 1-270)
How it was run: as §1

SPIB = SPIB (Homo sapiens, UniProt Q01892 1-262)
Sequence of SPIB (Q01892 whole entry): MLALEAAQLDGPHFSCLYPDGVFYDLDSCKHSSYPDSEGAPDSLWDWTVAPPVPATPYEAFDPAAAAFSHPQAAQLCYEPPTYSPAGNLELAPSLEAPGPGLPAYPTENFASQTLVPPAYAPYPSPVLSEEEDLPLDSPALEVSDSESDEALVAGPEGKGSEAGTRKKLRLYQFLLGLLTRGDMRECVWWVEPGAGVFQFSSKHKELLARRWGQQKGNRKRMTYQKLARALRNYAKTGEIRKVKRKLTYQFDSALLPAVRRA
How it was run: as §1

ELF1 = ELF1 (Homo sapiens, UniProt P32519 1-619)
Sequence of ELF1 (P32519 whole entry): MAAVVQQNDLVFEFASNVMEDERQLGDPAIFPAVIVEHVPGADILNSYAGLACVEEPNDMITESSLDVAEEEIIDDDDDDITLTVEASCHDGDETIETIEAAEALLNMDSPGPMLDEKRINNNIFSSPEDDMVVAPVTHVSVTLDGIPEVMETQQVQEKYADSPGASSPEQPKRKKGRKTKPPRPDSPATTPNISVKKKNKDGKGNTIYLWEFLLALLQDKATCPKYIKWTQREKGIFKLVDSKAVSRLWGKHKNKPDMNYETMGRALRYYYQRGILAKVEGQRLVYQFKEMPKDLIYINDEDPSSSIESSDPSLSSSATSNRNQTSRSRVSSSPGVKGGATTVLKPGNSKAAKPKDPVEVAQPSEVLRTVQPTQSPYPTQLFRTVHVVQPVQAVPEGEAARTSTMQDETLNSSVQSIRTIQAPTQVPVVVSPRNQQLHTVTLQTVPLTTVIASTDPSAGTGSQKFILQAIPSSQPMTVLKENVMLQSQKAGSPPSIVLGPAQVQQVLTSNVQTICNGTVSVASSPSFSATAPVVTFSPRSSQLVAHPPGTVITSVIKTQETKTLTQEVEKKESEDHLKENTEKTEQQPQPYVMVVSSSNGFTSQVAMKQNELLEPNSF
How it was run: as §1

ELK3 = molecular target: T5, ELK3 (Homo sapiens, UniProt P41970 1-407)
T5 sequence: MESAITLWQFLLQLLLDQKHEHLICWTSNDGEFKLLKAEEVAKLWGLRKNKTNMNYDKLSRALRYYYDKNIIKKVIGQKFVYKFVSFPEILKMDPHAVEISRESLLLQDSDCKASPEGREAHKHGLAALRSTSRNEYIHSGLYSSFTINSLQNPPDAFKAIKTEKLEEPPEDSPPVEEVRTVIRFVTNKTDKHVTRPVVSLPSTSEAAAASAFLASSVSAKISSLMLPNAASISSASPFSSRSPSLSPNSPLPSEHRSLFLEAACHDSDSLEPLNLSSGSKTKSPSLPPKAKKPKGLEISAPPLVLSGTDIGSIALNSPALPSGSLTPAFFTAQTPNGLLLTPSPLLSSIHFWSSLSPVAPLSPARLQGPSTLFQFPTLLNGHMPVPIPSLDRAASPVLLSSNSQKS
How it was run: as §1

Sequence	binding signal (FLI1)	binding signal (ELK1)	binding signal (GABPA)	binding signal (ERG)	binding signal (SPI1)	binding signal (SPIB)	binding signal (ELF1)	binding signal (ELK3)
GGCTTG	1.12 fold enrichment (6-mer frequency, TF over GST control)	1.04 fold enrichment (6-mer frequency, TF over GST control)	1.04 fold enrichment (6-mer frequency, TF over GST control)	1.09 fold enrichment (6-mer frequency, TF over GST control)	1.02 fold enrichment (6-mer frequency, TF over GST control)	1.06 fold enrichment (6-mer frequency, TF over GST control)		
ACCCTG	1.05 fold enrichment (6-mer frequency, TF over GST control)	1.09 fold enrichment (6-mer frequency, TF over GST control)	1.06 fold enrichment (6-mer frequency, TF over GST control)	1.05 fold enrichment (6-mer frequency, TF over GST control)	1.05 fold enrichment (6-mer frequency, TF over GST control)	1.09 fold enrichment (6-mer frequency, TF over GST control)	1.13 fold enrichment (6-mer frequency, TF over GST control)	1.24 fold enrichment (6-mer frequency, TF over GST control)
GCCCAT	1.06 fold enrichment (6-mer frequency, TF over GST control)	1.05 fold enrichment (6-mer frequency, TF over GST control)	1.17 fold enrichment (6-mer frequency, TF over GST control)	1.04 fold enrichment (6-mer frequency, TF over GST control)	1.03 fold enrichment (6-mer frequency, TF over GST control)	1.04 fold enrichment (6-mer frequency, TF over GST control)	1.06 fold enrichment (6-mer frequency, TF over GST control)	1.04 fold enrichment (6-mer frequency, TF over GST control)
AGTTCT	1.02 fold enrichment (6-mer frequency, TF over GST control)	1.15 fold enrichment (6-mer frequency, TF over GST control)	1.11 fold enrichment (6-mer frequency, TF over GST control)	1.11 fold enrichment (6-mer frequency, TF over GST control)	1.14 fold enrichment (6-mer frequency, TF over GST control)	1.2 fold enrichment (6-mer frequency, TF over GST control)	1.04 fold enrichment (6-mer frequency, TF over GST control)	1.11 fold enrichment (6-mer frequency, TF over GST control)

— publication PMC7862700, “An all-to-all approach to the identification of sequence-specific readers for epigenetic DNA modifications on cytosine”
